About 2,100 (2.2%) of roughly 94,000 compounds were called active. No stated cut-off is given here; in the data, active means activity change below about -80%; inconclusive means no clear call, values can overlap the other calls; inactive means above that. The sample as a whole holds a higher share of actives than the screen did.
assay: P. falciparum Dd2 growth inhibitors, primary screen, SYBR Green fluorescence, single dose replicates (AID 1159554); conditions: 72 h, at 10 µM, hits give low values

Compound	activity change
C/C=C/c1ccccc1[C@H]1[C@@H](C#N)N(C(C)=O)[C@@H]1CO	7.51% (inactive)
C[C@H]1CN([C@@H](C)CO)C(=O)c2cc(-c3ccncc3)cnc2O[C@@H]1CN(C)C(=O)C1CCCCC1	-1.12% (inactive)
CCCN(C)C[C@@H]1Oc2cc(-c3cccc(C#N)c3)ccc2S(=O)(=O)N([C@@H](C)CO)C[C@@H]1C	-82.2% (active)
O=C(C[C@H]1CC[C@@H]2[C@H](COC[C@@H](O)CN2Cc2cc(F)cc(F)c2)O1)NC1CCC1	-26.6% (inactive)
C[C@@H]1CN([C@@H](C)CO)C(=O)c2cc(NS(=O)(=O)c3ccccc3)ccc2O[C@@H]1CN(C)Cc1ccc(C(=O)Nc2ccccc2N)cc1	-83.2% (active)
COc1cccc(NC(=O)C[C@@H]2CC[C@@H]3[C@H](COc4ccc(NC(=O)C5CCOCC5)cc4C(=O)N3C)O2)c1	11.1% (inactive)
N#C[C@@H]1[C@H](c2ccccc2-c2ccccc2)[C@H](CO)N1c1ncc(-c2ccccc2)s1	-4.56% (inactive)
CO[C@H]1CN(C)C(=O)c2ccc(NC(=O)C3CC3)cc2OC[C@H](C)N(C(=O)CN2CCOCC2)C[C@@H]1C	26.1% (inactive)
C[C@@H]1CN([C@H](C)CO)S(=O)(=O)c2ccc(C#Cc3ccccc3F)cc2O[C@@H]1CN(C)C(=O)c1ccc2c(c1)OCO2	-67% (inactive)
O=C(C[C@@H]1C=C[C@@H](NS(=O)(=O)c2ccccc2)[C@@H](CO)O1)NCc1ccccc1F	8.12% (inactive)
CCCC(=O)N1CCC2(CC1)CN(C(=O)C1CCCCC1)[C@@H](CO)c1[nH]c3cc(OC)ccc3c12	-78% (inactive)
C[C@@H]1CCCCO[C@@H](CN(C)Cc2ccc3c(c2)OCO3)[C@@H](C)CN([C@@H](C)CO)C(=O)c2cc(NC(=O)Nc3ccccc3)ccc2O1	-36.8% (inactive)
O=C(C[C@@H]1CC[C@@H]2[C@H](COC[C@H](O)CN2C(=O)c2ccncc2)O1)NCc1cc(F)cc(F)c1	1.9% (inactive)
C[C@H](CO)N1C[C@H](C)[C@@H](CN(C)Cc2ccc(C(=O)Nc3ccccc3N)cc2)Oc2c(NC(=O)C3CC3)cccc2C1=O	-57.7% (inactive)
C[C@H](CO)N1C[C@H](C)[C@@H](CN(C)S(C)(=O)=O)Oc2c(NC(=O)c3ccc(-c4nccs4)cc3)cccc2C1=O	-4.15% (inactive)
CCS(=O)(=O)N1CC(=O)N2[C@H](CO)[C@@H](c3ccc(C#CC4CCCC4)cc3)[C@@H]2C1	-15.8% (inactive)
Cc1ccc(S(=O)(=O)N(C)C[C@@H]2OCc3ccccc3-c3c(n(C)c4ccccc34)C(=O)N([C@@H](C)CO)C[C@@H]2C)cc1	-89.8% (active)

From PubChem BioAssay AID1159554 (Broad Institute, 2015)
